The structures appear in SMILES notation. Inconclusive results are not listed. Calls of active or inactive are those of the source. The calls were made as follows: active = hit-call score of the fitted dose curve at least 0.9, where 1 is the maximum; inconclusive = response in the unintended direction; inactive = score below 0.9.

Sequence of Hepatocyte nuclear factor 4-alpha (Homo sapiens) (P41235 whole entry, looked up): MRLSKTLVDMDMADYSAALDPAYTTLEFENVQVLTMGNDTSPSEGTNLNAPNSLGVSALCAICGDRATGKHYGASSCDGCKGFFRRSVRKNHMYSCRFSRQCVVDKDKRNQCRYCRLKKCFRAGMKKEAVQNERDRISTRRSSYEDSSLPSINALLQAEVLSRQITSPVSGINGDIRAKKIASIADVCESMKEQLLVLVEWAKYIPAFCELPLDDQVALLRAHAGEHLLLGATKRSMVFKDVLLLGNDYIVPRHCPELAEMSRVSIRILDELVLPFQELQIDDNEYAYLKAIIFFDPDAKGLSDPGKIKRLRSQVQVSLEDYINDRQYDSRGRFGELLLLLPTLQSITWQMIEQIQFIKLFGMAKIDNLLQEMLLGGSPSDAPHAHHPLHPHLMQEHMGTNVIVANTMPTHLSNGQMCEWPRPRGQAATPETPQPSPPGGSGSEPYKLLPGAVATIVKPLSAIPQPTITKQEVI

In the test the target is Hepatocyte nuclear factor 4-alpha (Homo sapiens) (UniProt P41235). In words: ATG_HNF4a_TRANS: Attagene TRANS-FACTORIAL HepG2 Assay for human Hepatocyte Nuclear Factor 4 alpha (HNF4a) (AID 2282982). The note with it: HepG2 HNF4a transactivation reporter, mRNA readout. On the procedure:
ATG_TRANS is a cell-based, multiplexed-readout assay that uses HepG2, a human liver cell line, with measurements taken at 24 hours after chemical dosing in a 24-well plate.ATG_HNF4a_TRANS is one of 30 assay component(s) measured or calculated from the ATG_TRANS assay. It is designed to make measurements of mRNA induction, a form of inducible reporter, as detected with fluorescence intensity signals by Reverse transcription polymerase chain reaction (RT-PCR) and Capillary electrophoresis technology.Data from the assay component ATG_HNF4a_TRANS was analyzed into 1 assay endpoint. This assay endpoint, ATG_HNF4a_TRANS, was analyzed in the positive analysis fitting direction relative to DMSO as the negative control and baseline of activity. Using a type of inducible reporter, measures of mRNA for gain-of-signal activity can be used to understand the reporter gene at the transcription factor-level as they relate to the gene HNF4A. Furthermore, this assay endpoint can be referred to as a primary readout, because this assay has produced multiple assay endpoints where this one serves a reporter gene function. To generalize the intended target to other relatable targets, this assay endpoint is annotated to the nuclear receptor intended target family, where the subfamily is orphan.
Human liver HepG2 cells are transiently transfected with multiple reporter transcription units (MRTUs) in 6-well plates using FuGene 6 reagent (Roche; 3 ml FuGene/1 mg DNA). The MRTU constructs are regulated by a cis-regulating element (promoter). […] A major difference between the CIS and TRANS system is that in CIS activities of endogenous TFs are measured, whereas the TRANS assay evaluates changes in activities of exogenous, chimeric NR-Gal4 proteins. […] At the end of 24 hour incubation, total RNA was isolated using TriZol reagent (Invitrogen). The isolated RNA is then reverse-transcribed using oligo(dT) primer and Mo-MLV reverse transcriptase (Invitrogen) with DNAse I (Ambion) treatment for 30 min. The one-tenth of the produced cDNA was amplified by PCR using Taq DNA polymerase (Invitrogen) and two reporter sequence-specific primers. The PCR products were fluorescently labeled by primer extension with 6-arboxyfluorescein (6-FAM) 5'-labeled reporter sequence-specific primer (2 min at 95 C, 20 s at 68 C and 10 min at 72 C) and these products were digested with 5U of HpaI (New England Biolabs) for 2h at 37 C. The fragments were purified using Qiaquick PCR columns (Qiagen), analyzed on an ABI 3130xL genetic analyzer (Applied Biosystems) with peak positions identified by using a set of X-rhodamine (ROX)-labeled MapMarker1000 molecular weight standards (BioVentures). The raw capillary electrophoresis data was processed using Attagraph software (Attagene).
Regarding `CCN(CC)C(=O)SCc1ccc(Cl)cc1`, the result was inactive. The result for `CC(C)OC(=O)Nc1cccc(Cl)c1` reads “inactive”. Consider `CNC(=O)/C=C(\C)OP(=O)(OC)OC`, for which the outcome was inactive. To `CC[C@H](C)[C@H]1O[C@]2(C=C[C@@H]1C)C[C@@H]1C[C@@H](C/C=C(\C)[C@@H](O[C@H]3C[C@H](OC)[C@@H](O[C@H]4C[C@H](OC)[C@@H](O)[C@H](C)O4)[C@H](C)O3)[C@@H](C)/C=C/C=C3\CO[C@@H]4[C@H](O)C(C)=C[C@@H](C(=O)O1)[C@]34O)O2` (tested in a mixture with another compound) belongs “inactive”; to `N#Cc1c(Cl)c(Cl)c(Cl)c(C#N)c1Cl`, “inactive”. `C[C@H]1[C@H](c2ccc(Cl)cc2)SC(=O)N1C(=O)NC1CCCCC1`: the result was inactive. Consider `CCOC1Oc2ccc(OS(C)(=O)=O)cc2C1(C)C` (stereo not given), for which the call was inactive. The result for `CC1(c2ccc(Oc3ccccc3)cc2)OC(=O)N(Nc2ccccc2)C1=O` (stereo not given) reads “inactive”. To `Oc1ccc(Cl)cc1Cc1ccccc1` belongs “inactive”; to `O=S(=O)(O)C(F)(F)C(F)(F)C(F)(F)C(F)(F)C(F)(F)C(F)(F)C(F)(F)C(F)(F)F`, “inactive”; to `CNC(=O)Oc1cccc(N=CN(C)C)c1`, “inactive”.

For `O=[N+]([O-])c1c(Cl)c(Cl)c(Cl)c(Cl)c1Cl`, the result was inactive.

Take `COP(=S)(OC)Oc1ccc(SC)c(C)c1`: the compound was classed as inactive.

For the compound `COP(=S)(OC)Oc1ccc([N+](=O)[O-])cc1`, the outcome was inactive. To `COC(=O)c1ccccc1CS(=O)(=O)NC(=O)Nc1nc(OC)cc(OC)n1` belongs “inactive”. To `O=S1OCC2C(CO1)C1(Cl)C(Cl)=C(Cl)C2(Cl)C1(Cl)Cl` (stereo not given) belongs “inactive”; to `CCc1ccc(C(=O)NN(C(=O)c2cc(C)cc(C)c2)C(C)(C)C)cc1`, “inactive”. To `CNC(=O)CSP(=S)(OC)OC` belongs “inactive”; to `Cc1cc(C)nc(NC(=O)NS(=O)(=O)c2ccccc2C(=O)OC2COC2)n1`, “inactive”.

Turning to `N#CN`, the call was inactive. The result for `CC(C)(C)C(O)C(Oc1ccc(Cl)cc1)n1cncn1` (stereo not given) reads “inactive”. To `O=C1c2ccccc2C(=O)N1SC(Cl)(Cl)Cl` belongs “inactive”; to `COP(=O)(OC)OC=C(Cl)Cl`, “inactive”; to `O=C(Nc1ccccc1)Nc1cnns1`, “inactive”. Turning to `COC(=O)c1ccccc1S(=O)(=O)NC(=O)N(C)c1nc(C)nc(OC)n1`, the outcome was inactive. To `C#CCN1C(=O)COc2cc(F)c(N3C(=O)C4=C(CCCC4)C3=O)cc21` belongs “inactive”; to `CCC(C)Nc1c([N+](=O)[O-])cc(C(C)(C)C)cc1[N+](=O)[O-]` (stereo not given), “inactive”. The result for `COc1cc(OC)nc(NC(=O)NS(=O)(=O)c2cc(NC=O)ccc2C(=O)N(C)C)n1` reads “inactive”; that for `CCC(C)(NC(=O)c1cc(Cl)c(C)c(Cl)c1)C(=O)CCl` (stereo not given), “inactive”. To `[2H]C1([2H])[n+]2ccccc2-c2cccc[n+]2C1([2H])[2H]` belongs “inactive”; to `CCS(=O)(=O)c1cccnc1S(=O)(=O)NC(=O)Nc1nc(OC)cc(OC)n1`, “inactive”; to `COC(=O)c1ccccc1S(=O)(=O)NC(=O)Nc1nc(C)nc(OC)n1`, “inactive”. Regarding `Cc1[nH]c(=O)n(C(C)(C)C)c(=O)c1Cl`, the result was inactive. The result for `Clc1ccccc1-c1nnc(-c2ccccc2Cl)nn1` reads “inactive”; that for `CCCN(CCOc1c(Cl)cc(Cl)cc1Cl)C(=O)n1ccnc1`, “inactive”. To `O=C(O)COc1ccc(Cl)cc1Cl` belongs “inactive”; to `O=C(O)CCCOc1ccc(Cl)cc1Cl`, “inactive”. Consider `ClC1C(Cl)C(Cl)C(Cl)C(Cl)C1Cl` (stereo not given), for which the compound was called inactive. To `O=C(NC(=O)c1c(F)cccc1F)Nc1ccc(OC(F)(F)C(F)OC(F)(F)F)c(Cl)c1` (stereo not given) belongs “inactive”; to `Oc1cc(Cl)ccc1Oc1ccc(Cl)cc1Cl`, “inactive”.

Source of the values: PubChem BioAssay (EPA / NIEHS).
